Results taken from the supplement of paper PMC6089552.
Screen size: about 3,200 compounds; about 300 (9.4%) showed activity. This excerpt belongs to a sample that is enriched for actives.

Test system: A673/TR/shEF
Assay: cell viability (LOESS-normalised, relative to median of negative controls) (log2 ratio); higher = more viable cells (less compound effect), active = hit call of the paper (over 3 MAD below the median)
Conditions: treatment time: 72 h
Method in brief: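 For three days, A673/TR/shEF Ewing sarcoma cells in 384-well plates (1,500 per well) were treated with library compounds at two or more concentrations or with DMSO controls, after doxycycline had been added or withheld 24 h beforehand to induce EWS-FLI1 shRNA knockdown. Viability was read by CellTiter-Glo luminescence on an Envision reader. The data were LOESS-corrected per plate, divided by the median of negative controls and log2-transformed.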

[1] = 0.25 µM, library screen: screen1, EWS-FLI1 expression: high (no doxycycline)
[2] = 0.25 µM, library screen: screen1, EWS-FLI1 expression: low (doxycycline-induced shRNA knockdown)
[3] = 2.5 µM, library screen: screen1, EWS-FLI1 expression: high (no doxycycline)
[4] = 2.5 µM, library screen: screen1, EWS-FLI1 expression: low (doxycycline-induced shRNA knockdown)
[5] = 0.25 µM, library screen: screen2, EWS-FLI1 expression: high (no doxycycline)
[6] = 0.25 µM, library screen: screen2, EWS-FLI1 expression: low (doxycycline-induced shRNA knockdown)
[7] = 2.5 µM, library screen: screen2, EWS-FLI1 expression: high (no doxycycline)
[8] = 2.5 µM, library screen: screen2, EWS-FLI1 expression: low (doxycycline-induced shRNA knockdown)
[9] = 0.025 µM, library screen: screen1, EWS-FLI1 expression: high (no doxycycline)
[10] = 0.025 µM, library screen: screen1, EWS-FLI1 expression: low (doxycycline-induced shRNA knockdown)
[11] = 25 µM, library screen: screen1, EWS-FLI1 expression: high (no doxycycline)
[12] = 25 µM, library screen: screen1, EWS-FLI1 expression: low (doxycycline-induced shRNA knockdown)

Measured: cell viability (log2)

Cc1cc(=O)oc2cc(O)c(O)cc12
inactive: [1] -0.0238 | [2] 0.0536 | [3] 0.00784 | [4] 0.0751

Cc1cc(=O)oc2c(O)c(O)ccc12
inactive: [2] -0.0218 | [3] 0.0459 | [4] 0.107
active: [1] -0.0965

Cc1cc(=O)oc2cc(O)ccc12
inactive: [1] 0.129 | [2] 0.0733 | [3] 0.103 | [4] -0.0344

N#CC1=C(N)Oc2cc(N)ccc2C1c1ccc(OCc2ccccc2)cc1 (stereo not drawn)
inactive: [1] 0.04 | [2] 0.0479 | [3] 0.099 | [4] 0.204

CC(C)C[C@H](N)CSSC[C@@H](N)CC(C)C
inactive: [5] 0.107 | [6] 0.1 | [7] 0.104 | [8] 0.0902

CCCCOCCOC(=O)CCCOc1ccc(Cl)cc1Cl
inactive: [1] 0.0256 | [2] 0.038 | [3] 0.0946 | [4] 0.127

Cn1cc(C2=C(c3cn(CCCSC(=N)N)c4ccccc34)C(=O)NC2=O)c2ccccc21
inactive: [9] 0.0502 | [10] 0.0613 | [1] -0.0731 | [2] 0.0259
active: [3] -1.27 | [4] -0.615 | [11] -4.25 | [12] -2.05

CN(C)CCCn1cc(C2=C(c3c[nH]c4ccccc34)C(=O)NC2=O)c2ccccc21
inactive: [9] 0.176 | [10] 0.147 | [1] 0.197 | [2] 0.193 | [12] 0.0609
active: [3] -0.136 | [11] -0.422
0.291: [4]

Cn1cc(C2=C(c3ccc(Cl)cc3Cl)C(=O)NC2=O)c2ccccc21
inactive: 0.103 µM, library screen: screen3, EWS-FLI1 expression: high (no doxycycline) 0.039 | 0.103 µM, library screen: screen3, EWS-FLI1 expression: low (doxycycline-induced shRNA knockdown) 0.0193 | 0.308 µM, library screen: screen3, EWS-FLI1 expression: high (no doxycycline) 0.0253 | 0.308 µM, library screen: screen3, EWS-FLI1 expression: low (doxycycline-induced shRNA knockdown) 0.0244 | 0.926 µM, library screen: screen3, EWS-FLI1 expression: high (no doxycycline) 0.0632 | 0.926 µM, library screen: screen3, EWS-FLI1 expression: low (doxycycline-induced shRNA knockdown) 0.00111 | 2.8 µM, library screen: screen3, EWS-FLI1 expression: high (no doxycycline) 0.0516 | 2.8 µM, library screen: screen3, EWS-FLI1 expression: low (doxycycline-induced shRNA knockdown) -0.00589 | 8.3 µM, library screen: screen3, EWS-FLI1 expression: high (no doxycycline) 0.0741 | 8.3 µM, library screen: screen3, EWS-FLI1 expression: low (doxycycline-induced shRNA knockdown) 0.0603 | 25 µM, library screen: screen3, EWS-FLI1 expression: high (no doxycycline) 0.04 | 25 µM, library screen: screen3, EWS-FLI1 expression: low (doxycycline-induced shRNA knockdown) 0.0754

O=C(Nc1c(-c2ccccc2)nc2ccc(Cl)cn12)c1ccc(F)cc1
inactive: [1] 0.0947 | [2] 0.0794 | [3] 0.184 | [4] -0.0685

NCC1OC(OC2C(N)CC(N)C(OC3OC(CO)C(O)C(N)C3O)C2O)C(O)C(O)C1O (stereo not drawn)
inactive: [1] 0.121 | [2] -0.0254 | [3] 0.206 | [4] 0.0929

COC(=O)c1c(C)c2c(c(C)c1OC(C)=O)OC(=O)c1c(C)c(Cl)c(O)c(Cl)c1O2
inactive: [1] 0.0664 | [2] 0.0141 | [3] 0.0918 | [4] 0.03

C[C@@H]1[C@H]2[C@H](O[C@@H]3O[C@H](CO)[C@@H](O)[C@H](O)[C@H]3O)OC=C(C(=O)O)[C@H]2C[C@@H]1O
inactive: [1] 0.0698 | [2] 0.0626 | [3] 0.106 | [4] -0.0365

COc1c(O)cc(O)cc1O
inactive: [1] 0.0746 | [2] 0.0275 | [3] 0.127 | [4] 0.0739

COCc1cc(O)c(O)c(O)c1-c1c(COC)cc(O)c(O)c1O
active: [11] -4.25 | [12] -2.42
inactive: [9] 0.13 | [10] 0.0379 | [1] 0.161 | [2] -0.00717 | [3] -0.00977 | [4] 0.159

COc1cc(O)c(C)c(O)c1
inactive: [1] 0.0455 | [2] 0.156 | [3] 0.0996 | [4] 0.176

CC(=O)c1c(C(C)=O)c(C)n(-c2cc(C)cc(C)c2)c1C
inactive: [1] 0.0993 | [2] 0.13 | [3] 0.0722 | [4] 0.0963

CC(C)N1C(=O)C(=Cc2ccc(F)cc2)SC1=S
inactive: [1] 0.0751 | [2] 0.059 | [3] 0.129 | [4] -0.0496

O=S(=O)(c1cccc2cnccc12)N1CCNCC1
inactive: [5] 0.166 | [6] 0.045 | [7] 0.145 | [8] 0.0254

O=S(=O)(c1cccc2c(I)cccc12)N1CCCNCC1
active: [3] -0.248 | [11] -0.335 | [12] -0.197
inactive: [9] 0.188 | [10] -0.167 | [1] 0.201 | [2] -0.255 | [5] 0.178 | [6] 0.133 | [4] -0.111 | [7] 0.0746 | [8] 0.0593
